In the library only some 7.3% were active in any assay of this set; here they are far more common.
ELG1 genotoxic: qHTS screen for small molecules that induce genotoxicity in human embryonic kidney (HEK293T) cells expressing luciferase-tagged ELG1. HEK293T ELG1-luciferase reporter, luminescence, 16 h. Potency, µM (doses to about 46 µM), for the others: top-dose activity change, positive = activation, actives largely listed as activators. 330,000 tested, 1.3% active; further: % of control where 0% means no effect; nearly all actives have a fitted effect of over 60% in size
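Genotoxic stress is detected as increased luminescence from luciferase-tagged ELG1 in HEK293T cells, measured with ONE-Glo after a 16 hr treatment at 37 °C.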
FLuc counter: qHTS profiling assay for firefly luciferase inhibitor/activator using purifed enzyme and Km concentrations of substrates (counterscreen for miR-21 project) | purified FLuc, Km substrates, luminescence inhibition | Potency, µM (titrated, usually from 57.5 µM), for inactives: top-dose activity change, negative = inhibition, usual class: inhibitors | 360,000 tested, 6.9% active;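 further: plate controls were vehicle for no effect and reference inhibitor for full effect; nearly all actives have a fitted effect of over 55% in size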
Target sequence (P08659 whole entry, looked up): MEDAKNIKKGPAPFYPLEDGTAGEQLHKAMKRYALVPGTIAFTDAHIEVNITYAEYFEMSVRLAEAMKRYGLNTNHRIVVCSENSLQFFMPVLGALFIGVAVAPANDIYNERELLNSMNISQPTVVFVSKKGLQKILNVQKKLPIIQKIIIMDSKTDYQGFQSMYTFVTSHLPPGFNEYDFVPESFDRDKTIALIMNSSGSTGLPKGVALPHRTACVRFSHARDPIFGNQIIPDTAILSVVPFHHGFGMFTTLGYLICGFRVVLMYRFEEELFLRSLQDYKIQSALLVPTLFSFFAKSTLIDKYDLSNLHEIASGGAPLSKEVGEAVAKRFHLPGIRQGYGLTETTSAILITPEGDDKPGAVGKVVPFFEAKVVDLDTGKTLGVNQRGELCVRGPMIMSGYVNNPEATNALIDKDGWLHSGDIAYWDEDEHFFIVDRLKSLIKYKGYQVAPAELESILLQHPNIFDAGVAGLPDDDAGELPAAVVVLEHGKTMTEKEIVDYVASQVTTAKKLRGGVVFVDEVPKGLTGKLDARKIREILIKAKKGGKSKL
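Purified P. pyralis luciferase (10nM final) with 10uM D-luciferin and 10uM ATP (Km levels) in 50mM Tris acetate pH 7.5, 10mM Mg acetate, 0.01% Tween-20, 0.05% BSA; qHTS 6-point titration, ~60 µM downward; luminescence read.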
Rab9 promoter act: qHTS Assay for Rab9 Promoter Activators | Potency, µM (series often up to 9.22 µM), without a hit: top-dose activation, negative = inhibition, hits mostly activators | Huh7 Rab9 promoter-luciferase reporter, luminescence, 24 h | 320,000 tested, 2.8% active; further: % of control where 0% means no effect; nearly all actives have a fitted effect of over 60% in size
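Huh7 cells stably carrying a Rab9 promoter-luciferase reporter, 1500 cells per well in OP-MEM I with 10% FBS, treated with compound 24 hours at 37C. Luciferase activity read by luminescence after 10 minutes with Amplite reagent.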
SMN2 splice up: qHTS Assay for Enhancers of SMN2 Splice Variant Expression; HEK293 SMN2-luciferase splicing reporter, luminescence, 30-36 h; Potency, µM (top dose mostly 46.1 µM), for the others: top-dose activity change, positive = activation, most hits filed as activators; 210,000 tested, 2.8% active; AID 1458, 2008; further: % of control where 0% means no effect; nearly all actives have a fitted effect of over 55% in size
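HEK293 cells carry an SMN2 […]–luciferase reporter in which exon 7 inclusion puts luciferase in frame. Cells were plated 10-12 h before compound addition, then incubated 30-36 h at 37C. ONE-Glo luminescence was read; sodium butyrate at 4.5 mM final served as control.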
uPA generation: qHTS for Inhibitors of Cell Surface uPA Generation; cell surface uPA generation assay, qHTS; Potency, µM (titrated, usually from 38.3 µM), inactives show at the top dose activity change, negative = inhibition, hits mostly inhibitors; 330,000 tested, 0.31% active; AID 540303, 2011; active means well fitted inhibition curve with a large enough effect; inconclusive means small, poorly fitted or top-dose-only effect; inactive means no such curve, though single readings can be large or run the other way; tested in mouse RAW 264.7 cells; further: on the % scale 0 is the no-effect control and ±100 the full control effect; nearly all actives have a fitted effect of over 55% in size
NPC1 prom act: qHTS Assay for NPC1 Promoter Activators | Huh7 NPC1 promoter luciferase reporter, 24 h | Potency, µM (doses to about 9.22 µM), inactives show top-dose activation, most hits filed as activators | 320,000 tested, 2.4% active; further: % of control where 0% means no effect; nearly all actives have a fitted effect of over 60% in size
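Cells: Huh7 expressing luciferase under the NPC1 promoter, 1500/well. Seeded 2 h, compound added, incubated 24 h at 37 °C. Luciferase reagent, 10 min ambient, then luminescence.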
Active calls of the source: *; ? = inconclusive; . = not tested or not shown; [ ] = dose if it differs, or a comment. Unless noted, the call rests on the fitted dose curve; in most records, active means well fitted curve in the direction sought with a large enough effect; inconclusive means small, poorly fitted or top-dose-only effect, or another doubt; inactive means no such curve, though single readings can be large; an effect the other way counts as inactive or inconclusive. Potency means the concentration at half of the fitted maximal effect.

SMILES	ELG1 genotoxic	FLuc counter	Rab9 promoter act	SMN2 splice up	uPA generation	NPC1 prom act
CCC(C)NC(=O)c1cc(-c2ccc(OC)cc2)on1 (stereo not given)	?	6µM*	3.2µM*	10µM*	.	2.8µM*
COc1ccc(CC(=O)O/N=C(\N)c2ccncc2)cc1	-2%	-17%	-4%	.	0%	1%
O=C(Nc1nc(-c2nc3ccccc3s2)cs1)C1COc2ccccc2O1 (stereo not given)	1%	19µM*	28%	25µM*	-26%	20%
CN1CCc2ccccc2[C@@H]1Cc1ccccc1NC(=O)c1sc2ccccc2c1Cl	.	.	.	3%[9.22 µM]	.	.
CC(=O)/C=C(\C)Nc1ccc(-c2cnc(-c3ccccc3)o2)cc1	2µM*	1.9µM*	0.45µM*	4µM*	-10%	1µM*
COc1ccc(CNc2nc3ccccc3s2)cc1OC	?	24µM*	?	.	-3%	?
Cc1ccc(CNC(=O)Cn2cc(C(=O)c3ccc(Cl)cc3)c(=O)c3ccc(C)nc32)cc1	.	3%	.	.	.	.
COCn1c(-c2ccc(OC)c(OC)c2)nc2ccccc21	?	11µM*	3.5µM*	20%	-5%	?
O=C(NN=C(Cc1ccccc1)Cc1ccccc1)c1ccc(F)cc1	1%	19µM*	1%	25%	-12%	11%
Cc1ccc2[nH]c3c(c2c1)CCCC3C(N)=O (stereo not given)	4%	0%	-8%	-7%	-6%	-1%
O=C(NNC(=O)c1cc2ccccc2o1)c1ccncc1	4%	.	.	.	3%	.
O=C(Nc1ccc(CN2CCOCC2)cc1)c1ccco1	?	21µM*	1.4µM*	.	-5%	2µM*
CCCCN1C(=N)N([C@@H](CCC)CN2CCC[C@H]2CN2C(N)=NC[C@H]2C(C)C)C[C@H]1[C@H](C)CC	1%	.	.	.	-10%	.
CC(=O)/C=C/n1c(=S)oc2ccccc21	-11%	5.4µM*	-41%	-10%[1.84 µM]	16%	-36%
COc1cc(/C=C2/C(=O)NN(c3ccc(Cl)cc3)C2=O)cc(Br)c1O	-4%	27µM*	0%	.	-1%	1%
O=C(Nc1ccc(NC(=O)c2ccc3c(c2)OCCO3)cc1)c1ccccc1	?	2%	-7%	.	-1%	-3%
Cc1cc(C)n(-c2nnc(Nc3ccc(C)c(Cl)c3)c3ccccc23)n1	.	?	.	-4%	.	.
Cc1cccc(C)c1NC(=O)Cn1cc(C(=O)C2CC2)c2ccccc21	.	-4%	.	-14%	.	.
CC1(C)CC(=O)C=C(NNC(=O)c2ccccc2O)C1	17%	0.85µM*	3.2µM*	18µM*	?	?
CCN(C(=O)C1CCN(S(=O)(=O)c2cc(Br)cc3c2N(C(C)=O)CC3)CC1)c1cccc(C)c1	.	0%	.	-12%	.	.
CO/N=C/c1ccc(Oc2ccc(C)cc2)nc1	15%	17µM*	20%	-7%	-4%	18%
COc1ccc(-c2nnc(SC(C)C(=O)Nc3cccc(Cl)c3)o2)cc1 (stereo not given)	21µM*	-18%	4µM*	16µM*	1%	?
C/C(=N\NC(=O)C(=O)Nc1cccc(C(F)(F)F)c1)c1ccc(Cl)s1	-1%	2%	3%	-17%	2%	0%
COc1cc2c(cc1OC)CN(CCC(C)c1ccc(Cl)cc1)CC2 (stereo not given)	.	.	.	.	-6%	.
Oc1ccc(N=Nc2cccc(Cl)c2)cc1C=Nc1ccc(N2CCOCC2)cc1	7%	-17%	0%	-67%	-5%	13%
SMILES	ELG1 genotoxic	FLuc counter	Rab9 promoter act	SMN2 splice up	uPA generation	NPC1 prom act
Cc1cccc(-n2ncc3c(NCCOCCO)ncnc32)c1	.	19µM*	.	.	.	.
CC(=O)N1N=C(c2ccc(C)cc2)CC1c1ccc2c(c1)OCO2 (stereo not given)	?	15µM*	?	.	5%	2.8µM*
COc1cccc(NC(=O)CNC(=O)c2ccccc2)c1	?	-21%	25%	22%	3%	18%
O=C(NCCc1nc2ccccc2n1Cc1c(F)cccc1Cl)c1ccco1	.	-12%	.	-38%	.	.
O=C1NC(=S)NC1=Cc1ccco1	.	.	.	.	1%	.
CC(OC(=O)Cc1n[nH]c(=O)c2ccccc12)C(=O)Nc1ccc(F)cc1Cl (stereo not given)	2%	-2%	4%	.	-5%	-3%
Nc1nc(SCC(=O)NCCO)nc2sc3c(c12)CCCC3	11%	17µM*	-2%	10%	-2%	6%
COc1ccc2nc(N(Cc3cccnc3)C(=O)COc3ccccc3)sc2c1	.	-11%	.	.	.	.
Cc1ccc(Cl)cc1-n1ncc2c(Nc3cccc(C)c3C)ncnc21	.	-9%	.	.	.	.
COc1cccc2sc(Nc3nnc(-c4cccs4)o3)nc12	?	4.8µM*	1µM*	14µM*	-13%	4µM*
Nc1ccc2nc(-c3cccc(-c4nc5ccc(N)cc5[nH]4)n3)[nH]c2c1	-4%	9.5µM*	3%	.	-5%	1%
COc1ccc(-c2nnc(SCC(=O)Nc3cccc(C(F)(F)F)c3)nc2-c2ccc(OC)cc2)cc1	.	-8%	.	.	.	.
Cc1ccc2cc(CCNC(=O)c3cccs3)c(=O)[nH]c2c1	?	11µM*	?	10µM*	-3%	3.2µM*
CCc1sc(Nc2cccc(C)c2)nc1-c1cc2cccc(OC)c2oc1=O	.	7.6µM*	.	.	.	.
COc1ccc(/C=C2\Oc3ccccc3C2=O)cc1	2.3µM*	.	.	.	7.1µM*	.
O=C(Nc1sc2c(c1C(=O)O)CCC2)c1cccs1	8%	17µM*	28%	?	-8%	17%
Cc1ccccc1-c1nc2cc(NC(=O)C3CC3)ccc2o1	4.6µM*	1.7µM*	0.5µM*	.	-6%	0.45µM*
Nc1ccc(OCc2ccccc2)cc1	19%	?	?	13µM*	?	28%
O=C1NN(c2ccccc2)C(=O)/C1=C\c1ccccc1OCC(=O)N1CCOCC1	-1%	?	9%	15%	.	-4%
CSc1nsc(SCC(=O)Nc2ccc(OC(C)=O)cc2)n1	?	?	?	?	4%	21%
COc1cccc(C(=O)Nc2ccc(-c3nnc(-c4ccco4)o3)cc2)c1	16%	0%	28%	-25%	1%	-4%
CCc1nc(NCc2ccccn2)c2oc3ccccc3c2n1	-27%	?	-16%	-65%	-13%	-11%
CN(C)/N=C/c1c(O)ccc2ccccc12	0%	?	-3%	-33%	7%	-2%

Source: PubChem (National Center for Advancing Translational Sciences (NCATS))
